# Source: PubChem
# Shown are actives, neighbours in structure and some others; about 2.3% of the full set was active somewhere.
# Hsp90 Hop PPI – changes Hsp90-Hop TPR2A binding signal, up or down; AlphaScreen TPR2A-His6 binding biotin-Hsp90 C-terminal peptide; Potency, µM (top dose mostly 57 µM), for inactives: top-dose activity change, negative = inhibition; 71,000 tested, 0.44% active; AID 595; active = well fitted curve in either direction with a large enough effect; inconclusive = small, poorly fitted or top-dose-only effect, or another doubt; note: potency is the fitted concentration of half-maximal effect; % is set by controls: 0 for no effect and ±100 for the full control effect
# BRCT inh green – BRCA1 BRCT-phosphoprotein interaction inhibition | P38398 | BRCA1 BRCT-phosphopeptide binding, green fluorescence polarization | Potency, µM (doses to about 76.9 µM), without a hit: at the top dose activity change, negative = inhibition, most hits filed as inhibitors | 75,000 tested, 0.05% active;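 note: potency is the fitted concentration of half-maximal effect; plate controls were peptide without protein for full effect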
#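 Fluorescence polarization: His-tagged BRCT (~35 kDa BRCA1 C-terminus, 250 nM) bound to 100 nM fluorescein-labeled phosphorylated 10-aa BACH1 peptide, pH 7.3 phosphate buffer with DTT and Tween 20. Compounds incubated 12 min at room temperature; inhibition read as lowered polarization.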
# Pol III holo inh – DNA polymerase III holoenzyme inhibition. reconstituted DNA polymerase III holoenzyme replication, biochemical. Potency, µM (titrated, usually from 57.1 µM), inactives show top-dose activity change, negative = inhibition. 71,000 tested, 0.25% active. AID 603; note: potency is the fitted concentration of half-maximal effect; % is set by controls: 0 for no effect and ±100 for the full control effect
#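 Reconstituted *E. coli* holoenzyme (0.35 nM Pol III, 1 nM beta, 154 nM SSB, 2 nM primase) was preincubated with compound for 15 min at RT. Synthesis on 1.4 nM ssM13Gori ran 35 min, then was stopped with PicoGreen/EDTA and read as dsDNA fluorescence.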
# Tau fil binding – binders of human tau filaments | recombinant tau filaments, thioflavin S fluorescence, 15 h; filaments grown with octadecylsulfate alongside compound | AID 596 | P10636 | 71,000 tested, 2% active | Potency, µM (titrated, usually from 57.1 µM), for inactives: top-dose activity change, negative = inhibition;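 note: potency is the fitted concentration of half-maximal effect; % is set by controls: 0 for no effect and ±100 for the full control effect; actives lower thioflavin S fluorescence by blocking filaments or displacing dye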
# Target sequence (P10636 whole entry, looked up): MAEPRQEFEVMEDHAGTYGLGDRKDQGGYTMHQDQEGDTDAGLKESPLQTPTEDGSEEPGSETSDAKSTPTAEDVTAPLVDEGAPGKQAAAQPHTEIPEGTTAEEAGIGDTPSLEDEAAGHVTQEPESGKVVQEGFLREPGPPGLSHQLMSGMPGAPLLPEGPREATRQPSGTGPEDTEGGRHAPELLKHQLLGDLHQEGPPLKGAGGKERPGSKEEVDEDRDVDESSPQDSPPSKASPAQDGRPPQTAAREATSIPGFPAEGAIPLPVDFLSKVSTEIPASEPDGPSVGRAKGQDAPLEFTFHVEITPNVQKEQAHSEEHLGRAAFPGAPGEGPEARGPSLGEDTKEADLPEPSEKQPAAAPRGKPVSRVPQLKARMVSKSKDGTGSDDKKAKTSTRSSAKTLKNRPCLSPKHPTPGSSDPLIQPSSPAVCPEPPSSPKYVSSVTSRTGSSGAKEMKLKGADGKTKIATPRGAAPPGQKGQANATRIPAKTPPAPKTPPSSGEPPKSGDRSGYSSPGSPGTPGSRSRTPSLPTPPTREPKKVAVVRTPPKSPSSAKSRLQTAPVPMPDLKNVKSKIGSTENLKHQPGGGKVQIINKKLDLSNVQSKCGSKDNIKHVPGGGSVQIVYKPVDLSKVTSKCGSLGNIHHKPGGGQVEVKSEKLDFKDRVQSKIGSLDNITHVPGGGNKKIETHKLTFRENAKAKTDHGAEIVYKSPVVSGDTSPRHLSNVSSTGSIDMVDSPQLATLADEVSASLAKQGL
#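 Thioflavine S fluorescence (ex 450, em 510 nm) reports filaments formed from 1 uM human tau plus 30 uM ODS over 15 h at 37 C (10 mM HEPES pH 7.4, 100 mM NaCl, 5 mM DTT); compounds displacing dye or blocking filaments lower signal.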
# BRCT PPI red – disrupts BRCA1 BRCT binding to phosphoprotein, red fluorophore readout; P38398; BRCT-phosphopeptide binding, red fluorescence polarization; Potency, µM (highest dose often 76.9 µM), for inactives: at the top dose activity change, negative = inhibition, actives largely listed as inhibitors; 75,000 tested, 0.03% active; AID 892; note: % is set by controls: 0 for no effect and ±100 for the full control effect
#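 Rhodamine-labelled pBACH1 10-mer (100 nM) bound to BRCT domain (100 nM) at pH 7.3; compounds incubated 12 min room temperature, polarization read. Free peptide defines full inhibition; unlabelled decapeptide titrated as control.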
# YjeE inh – inhibitors of E. coli YjeE (TsaE); purified YjeE enzyme, qHTS inhibition assay; 71,000 tested, 0.05% active; Potency, µM; P0AF67
#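 Purified YjeE (10 uM) with BODIPY Texas Red-labeled ADP probe (2 uM); compounds pin-transferred, 15 min at room temperature. Binding inhibition read as decreased fluorescence polarization; ADP titration as control.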
# Starred values were filed as active, the others as inactive; i = inactive; ? = inconclusive; · = no result shown; ! = a repeat was not active; [ ] = dose if it differs, or a comment. Unless noted, calls come from the whole dose curve; as a rule, active = well fitted curve in the direction sought with a large enough effect; inconclusive = small, poorly fitted or top-dose-only effect, or another doubt; inactive = no such curve, though single readings can be large; an effect the other way counts as inactive or inconclusive.
SMILES,Hsp90 Hop PPI,BRCT inh green,Pol III holo inh,Tau fil binding,BRCT PPI red,YjeE inh
Clc1ccc2c(c1)C1OCCC1C(c1ccco1)N2 (stereo not drawn),?,0%,4%,25µM*,-3%,i
COc1ncc2ncc(=O)n(C3CC3)c2n1,-9%,-1%,-5%,92%,0%,i
CC(=O)Nc1ccccc1-c1nc2ccc(C(=O)N3CCN(c4ccccc4)CC3)cc2[nH]c1=O,-5%[2.3 µM],-2%,-4%,16µM*,-1%,i
Cc1ccc(N(C)C)cc1,-16%,-4%,2%,-10%,0%,i
CCOC(=O)c1cnc2c(C(F)(F)F)cccc2c1N1CCOCC1,-6%,-1%,-3%,16µM*,1%,i
NCCNC(=S)S,0%[11 µM],1%[15.4 µM],-3%[11.4 µM],-6%[11.4 µM],0%[15.4 µM],i
CN1/C(=C/C(=O)c2nc(S(C)(=O)=O)ncc2Cl)C(C)(C)c2ccccc21,-25%,11%,1%,10µM*,-1%,i
Cc1ccc2oc3c(c(=O)c2c1)C(c1cccc(O)c1)N(c1ccccn1)C3=O (stereo not drawn),-7%,-1%,6%,13µM*,-2%,i
CC1CCC2C(=O)N3C(CCC(C)[C@@H]3c3ccc(Br)cc3)C(=O)N2C1c1ccc(Br)cc1 (stereo partly drawn),·,1%[15.4 µM],·,·,-1%[15.4 µM],·
COC(=O)NC(c1cccc(C)c1)[C@]1(C(C)=O)CCCC1=O (stereo partly drawn),·,2%[15.4 µM],·,·,1%[15.4 µM],·
CC(C)(C)c1ccccc1OCCCCCNCCO,-4%,-2%,-3%,10µM*,1%,i
O=C(OCC(=O)c1ccccc1Br)c1ccccn1,25µM*,1%,4%,-4%,-1%,i
CC(=O)N1CCN(c2ccc(Nc3ncnc4c3oc3ccccc34)cc2)CC1,-8%,-3%,-2%,25µM*,-1%,i
O=C(O)/C=C/C(=O)O,-4%,-2%,1%,104%,2%,i
COc1ccc(OC)c(N)c1,-29%,-3%,1%,13µM*,-6%,i
c1coc(-c2nc(-c3ccco3)c(-c3ccco3)nc2-c2ccco2)c1,?,13µM*,1.6µM*,?,?,i
CCCCNc1nc(C)nc2c1nc(-c1ccccc1)n2CCCN(C)C,0%,-1%,-2%,25%,-2%,i
CCCCCCCC/C=C\CCCCCCCC(=O)NCCO,1%,3%,0%,32µM*!,-5%,i
O=c1c(-c2cc(F)cc(F)c2)nc2cnc(N3CCOCC3)nc2n1C1CC1,-4%,-2%,-9%,9%,-3%,i
CCOc1ccc(-c2nnc(SCC(=O)N3CCN(c4ccccc4)CC3)o2)cc1,-2%,-1%,2%,-9%,-1%,i
CCc1nc2sc3ccccc3c(=O)c2c(=O)n1Cc1ccco1,-6%,-1%,-6%,16µM*,-3%,i
Cc1ccc(CNC(=O)c2cc3c(=O)n4cccc(C)c4nc3n(CC3CCCO3)c2=N)cc1 (stereo not drawn),1%,0%,-6%,1.3µM*,0%,i
Nc1ncnc2c1nc(Br)n2C1CC(O)C(CO)O1 (stereo not drawn),·,-4%,·,·,-1%,·
Cc1ccc(-n2nc(C)c3c2OC(N)=C(C#N)C3c2ccoc2)cc1 (stereo not drawn),-15%,0%,-1%,32µM*,0%,i
COC1OC(CO)C(OC2OC(C(=O)O)C(OC3OC(COS(=O)(=O)O)C(OC4OC(C(=O)O)C(OC5OC(CO)C(OC6OC(C(=O)O)C(OC7OC(COS(=O)(=O)O)C(OC8OC(C(=O)O)=C[C@H](O)C8OS(=O)(=O)O)C(O)C7NC(C)=O)[C@@H](O)C6O)C(O)C5NC(C)=O)[C@@H](O)C4O)C(O)C3NC(C)=O)[C@@H](O)C2O)C(O)C1NC(C)=O (stereo partly drawn),·,-1%,·,·,1%,·
SMILES,Hsp90 Hop PPI,BRCT inh green,Pol III holo inh,Tau fil binding,BRCT PPI red,YjeE inh
Cc1ccc(C(=O)c2cc3c(cc2N)OCCO3)cc1,?,-1%,-7%,13µM*,-2%,i
O=C(c1ccco1)N1CCC2(CC1)CCN(c1ccncc1)CC2,-4%,-3%,-4%,-19%,0%,i
Cc1ccc(Cn2c(=N)c(C(=O)NCc3ccco3)cc3c(=O)n4ccccc4nc32)cc1,-2%,1%,0%,3.2µM*,0%,i
O=S(=O)(Nc1ccc2c(c1)OCO2)c1ccc(Br)s1,?,-1%,3%,20µM*,-5%,i
Cc1ccc(NC(=O)CCNS(=O)(=O)c2cccc3nonc23)cc1,-2%,-2%,2%,-3%,-2%,i
Nc1ncnc2c1nc(Br)n2[C@H]1O[C@H]2COP(=O)(O)O[C@H]2[C@@H]1O,-1%,-3%,-4%,40µM*,0%,i
O=C(c1cnccn1)N1CCC2(CC1)CN(Cc1cc(C(F)(F)F)cc(C(F)(F)F)c1)C2,-2%,0%,-6%,-8%,2%,i
COc1cc2cc3c4c(cc(OC)c(OC)c4c2cc1OC)CCN3C,?,-2%,-18%,4µM*,0%,i
Cc1ccc(S(=O)(=O)N2CCCC2C(=O)Nc2ccc(O)cc2)cc1 (stereo not drawn),2%,-3%,-4%,-4%,1%,i
Cc1nc(NCCO)c2nc(-c3ccccc3)n(CC3CCN(C)CC3)c2n1,-1%,-2%,-4%,-9%,0%,i
CCC(=Nc1ccc(N)cc1)C1=C(O)C(C(=O)OC)C(C)(C)CC1=O (stereo not drawn),-22%,-4%,-7%,16µM*,-10%,i
COc1cccc(Nc2ncc3ncc(=O)n(CCc4ccccc4)c3n2)c1,-2%,12%,0%,-10%,3%,i
O=C1[C@@H]2[C@H]3C(=CC[C@@H]2C(=O)N1Cc1ccccc1)C1(OCCCO1)[C@H]1O[C@@H]1[C@H]3O,·,-2%[15.4 µM],·,·,0%[15.4 µM],·
Cc1cccc(Nc2nn3c(=O)c4ccccc4nc3s2)c1,6%,0%,3.2µM*,28%,2%,i
CN(C)c1ccc(NC(=O)Cn2ncn3c(cc4ccccc43)c2=O)cc1,-15%,1%,4%,13µM*,-2%,i
Cc1ccc2c(c1)[C@H]1OCC[C@H]1[C@@H](c1ccncc1)N2,-4%,-1%,0%,-10%,0%,i
CC(C)[C@H](NC(=O)OC(C)(C)C)[C@@H](O)CC(=O)OC(C)(C)C,·,-1%[15.4 µM],·,·,-1%[15.4 µM],·
Cc1ccnc(NC(=O)C2CCN(S(=O)(=O)c3cccc4nsnc34)CC2)c1,-11%,0%,-5%,-86%,0%,i
